Here are results for 22 molecules from PubChem BioAssay (NCATS).

Inconclusive results are not listed. Active and inactive are the calls of the source. The call rests on the fitted dose curve; in most records, active means well fitted inhibition curve with a large enough effect; inconclusive means small, poorly fitted or top-dose-only effect; inactive means flat fitted curve, though single readings scatter.

Common to all, as to test: qHTS profiling for inhibitors of Plasmodium falciparum proliferation (AID 504749); further: nearly all actives have a fitted effect of over 60% in size
Conditions in all cases: P. falciparum in erythrocytes, SYBR Green DNA, 72 h; series mostly up to 28.7 µM

The subject of one assay is DFO2036. The essentials: (§1)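 Each compound contacts P. falciparum-infected red blood cells for 72 h at 37 C; lysis buffer (Tris, EDTA, saponin, Triton X, SYBR Green I) is added and fluorescence measured next morning; values normalized to controls.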
Another assay concerns DIV17. In outline: as §1
The next assay concerns FAB9. The essentials:
as §1

In another assay the test system is HB3. The essentials: as §1
Another assay has as its system ICS. The essentials:
as §1

The subject of the next assay is PC15. The essentials: as §1
In another assay the test system is PC49. In outline:
as §1

The next assay has as its system SC27B. The essentials:
as §1

Another assay relates to TAB109. In outline: as §1
For the next assay, the system named is DIV14. The essentials: as §1
In a further assay the test system is Dd2. The essentials: as §1
The next assay concerns GB4. In outline:
as §1

Another assay has as its system N140. In outline:
as §1

A further assay relates to P93_24. The essentials: as §1
The subject of the next assay is P94_40. In outline:
as §1

For a further assay, the system named is JCK. In outline:
as §1

Another assay has as its system DIV30. In outline: as §1
A further assay has as its system ECU. The essentials: as §1
The next assay relates to PAD. In outline: as §1
For another assay, the system named is PC26. The essentials: as §1
Potency means the concentration at half of the fitted maximal effect.

With `CCCN1C[C@H](CSC)C[C@@H]2c3cccc4[nH]cc(c34)C[C@H]21`, the Potency entry in the assay with DFO2036, in the assay on FAB9, in the assay on HB3, with PC15 and in the assay with PC49 was “inactive” in each case. Besides, the Potency with DIV17 was 7.57 µM (active); in the assay with ICS it was 11.2 µM (active); with SC27B, 11.2 µM (active); with TAB109, 12.6 µM (active).

Take `C=CCc1ccccc1OCC(O)CNC(C)C` (centres undefined): the Potency in the assay on DIV14 was 8.49 µM (active); with DIV17 it was 8.49 µM (active); with Dd2, 7.94 µM (active); in the assay on GB4 it was 7.57 µM (active); with ICS it was 11.2 µM (active); in the assay with N140, 11.2 µM (active). The Potency is 4.47 µM (active) in the assay with P93_24 and 12.6 µM (active) in the assay on P94_40. The Potency entry with FAB9 and with PC49 was “inactive” each time.

Turning to `COCCCC/C(=N\OCCN)c1ccc(C(F)(F)F)cc1`, the values for the Potency with Dd2 and with P93_24 were 7.94 µM (active) and 8.91 µM (active), respectively. Also, the Potency entry in the assay on FAB9, in the assay on HB3, with JCK and in the assay on PC49 was “inactive” throughout.

On to `NC1=NCC2c3ccccc3Cc3ccccc3N12` (centres undefined), for which the Potency result with DFO2036, in the assay on DIV30, with Dd2, with ECU, in the assay with FAB9 and with HB3 was “inactive” throughout. In addition, the Potency entry in the assay with JCK, in the assay with N140, in the assay on P93_24, in the assay with P94_40, with PAD and in the assay on PC15 was “inactive” in each case. Besides, the Potency entry in the assay with PC26, in the assay with PC49, in the assay on SC27B and in the assay on TAB109 was “inactive” each time. The Potency with DIV17 was 13.5 µM (active).

Take `OC(CCN1CCCCC1)(c1ccccc1)C1CCCCC1` (centres undefined): the Potency result with DFO2036, in the assay on FAB9, with GB4, with HB3, with JCK and in the assay with PAD was “inactive” throughout. The Potency result with PC15 and in the assay on SC27B was “inactive” in each case.

With `COc1cc(C(=O)OCCCN2CCCN(CCCOC(=O)c3cc(OC)c(OC)c(OC)c3)CC2)cc(OC)c1OC`, the Potency with DIV14 was 9.53 µM (active); with DIV17 it was 12 µM (active); with Dd2, 12.6 µM (active); in the assay with ECU, 8.91 µM (active); in the assay on GB4, 13.5 µM (active); in the assay with ICS, 8.91 µM (active). Moreover, the Potency in the assay on N140 is 12.6 µM (active); in the assay with P93_24, 10 µM (active); in the assay with TAB109, 11.2 µM (active).

With `CCN(CC)CCNC(=O)c1cc(S(C)(=O)=O)ccc1OC`, the Potency entry in the assay on DFO2036, in the assay with Dd2, in the assay on ECU, in the assay on FAB9, in the assay on HB3 and in the assay with ICS was “inactive” throughout. Also, the Potency entry in the assay on JCK, in the assay with N140, in the assay with P93_24, in the assay on P94_40, in the assay with PAD and with PC15 was “inactive” each time. The Potency result in the assay with PC49, in the assay on SC27B and in the assay on TAB109 was “inactive” in each case.

Take `CCCCCCCC/C=C\CCCCCCCC(=O)NCc1ccc(O)c(OC)c1`: the Potency entry with DIV17, in the assay on DIV30 and in the assay with PC26 was “inactive” each time. For the same molecule, the results for the Potency in the assay with Dd2 and with SC27B were 14.1 µM (active) and 10 µM (active), respectively.

`CNCCC(Oc1ccccc1OC)c1ccccc1` (centres undefined): the Potency in the assay on DIV14 is 4.78 µM (active); with DIV17, 8.49 µM (active); in the assay with Dd2 it was 6.31 µM (active); in the assay on PC49, 3.16 µM (active). Also, the Potency result in the assay on FAB9 and in the assay on HB3 was “inactive” each time.

On to `CCOC(=O)C1=C(C)NC(C)=C(C(=O)OC)C1c1cccc([N+](=O)[O-])c1` (centres undefined), for which the Potency entry in the assay with FAB9 was “inactive”. Also, the Potency with HB3 is 11.2 µM (active); in the assay with N140, 11.2 µM (active); with P94_40, 11.2 µM (active); in the assay with SC27B, 12.6 µM (active).

On to `CN(C)C/C=C(/c1ccc(Br)cc1)c1cccnc1`, for which the Potency result in the assay with DFO2036, in the assay with DIV17, in the assay with DIV30, in the assay with FAB9, in the assay with HB3 and in the assay with JCK was “inactive” in each case. The Potency result in the assay with N140, in the assay with PC15, in the assay on PC26, in the assay on PC49 and in the assay with SC27B was “inactive” each time. Further, the Potency in the assay with Dd2 is 12.6 µM (active).

For the molecule `CN(C)CC/C=C1\c2ccccc2COc2ccccc21`, the Potency result in the assay on DFO2036, in the assay with ECU, in the assay with FAB9, in the assay on HB3, in the assay with JCK and in the assay on PAD was “inactive” throughout. The Potency entry with PC15 is “inactive”. Also, in the assay on Dd2, the Potency is 8.91 µM (active).

In the case of `Fc1ccc(C(c2ccc(F)cc2)N2CCN(C/C=C/c3ccccc3)CC2)cc1`, the Potency in the assay on ECU was 11.2 µM (active); with HB3 it was 11.2 µM (active); in the assay on ICS, 8.91 µM (active); in the assay on N140, 11.2 µM (active); in the assay with P93_24, 8.91 µM (active).

With `CC(C)(C)c1ccc(C(=O)CCCN2CCC(OC(c3ccccc3)c3ccccc3)CC2)cc1`, the Potency is 10 µM (active) with Dd2; 10.7 µM (active) with GB4; 4.47 µM (active) in the assay on ICS; 10 µM (active) in the assay on N140; 7.94 µM (active) in the assay on P94_40. Moreover, the Potency entry in the assay with JCK and in the assay with PC49 was “inactive” each time.

As for `CCC(=O)c1ccc2c(c1)N(CCCN(C)C)c1ccccc1S2`, the Potency in the assay on DIV14 was 6.01 µM (active); in the assay with DIV17, 4.78 µM (active); with Dd2, 7.94 µM (active); with ICS it was 8.91 µM (active). The Potency result in the assay with ECU, in the assay on HB3, in the assay with PC49 and with SC27B was “inactive” throughout.

As for `COC(=O)[C@@H](N)Cc1ccc(O)c(O)c1`, the Potency entry in the assay on DFO2036, in the assay with DIV30, with Dd2, with ECU, in the assay on FAB9 and in the assay on HB3 was “inactive” in each case. Also, the Potency result in the assay on ICS, in the assay on JCK, in the assay on N140, with P93_24, in the assay on P94_40 and with PAD was “inactive” throughout. Also, the Potency result in the assay with PC15, in the assay on PC26, in the assay with PC49, in the assay on SC27B and with TAB109 was “inactive” throughout.

Consider `CN(C)CCN(Cc1cccs1)c1ccccn1`, for which the Potency is 6.75 µM (active) with DIV14; 6.01 µM (active) with DIV17; 3.98 µM (active) with Dd2; 3.79 µM (active) in the assay with GB4; 11.2 µM (active) with N140; 7.94 µM (active) in the assay with P93_24. Also, the Potency with P94_40 is 10 µM (active); with PC49, 10 µM (active); with TAB109, 4.47 µM (active). Also, the Potency entry with ECU, with FAB9 and in the assay with HB3 was “inactive” in each case.

Turning to `CCCCNc1ccc(C(=O)OCCN(C)C)cc1`, the Potency entry with DIV30, with Dd2, in the assay with ECU, in the assay on FAB9, with GB4 and with HB3 was “inactive” throughout. For the same molecule, the Potency entry in the assay with ICS, in the assay with JCK, with N140, in the assay on P93_24, in the assay on P94_40 and with PAD was “inactive” throughout. For the same molecule, the Potency result in the assay with SC27B and in the assay with TAB109 was “inactive” in each case.

`COc1ccc(CN(CCN(C)C)c2ccccn2)cc1`: the Potency entry in the assay on DFO2036, in the assay on ECU, in the assay with FAB9, in the assay with HB3, with ICS and with P93_24 was “inactive” in each case. The Potency result in the assay with P94_40, with PAD, in the assay with PC15 and with PC26 was “inactive” in each case. Besides, the values for the Potency in the assay on GB4, with JCK and in the assay on PC49 were 6.01 µM (active), 1.26 µM (active) and 0.178 µM (active), respectively.

Regarding `CN1C[C@H](C(=O)N[C@]2(C)O[C@@]3(O)[C@@H]4CCCN4C(=O)[C@H](Cc4ccccc4)N3C2=O)C[C@@H]2c3cccc4[nH]cc(c34)C[C@H]21`, the Potency in the assay on DIV14 was 0.675 µM (active); with DIV17, 0.426 µM (active); in the assay with DIV30, 757 nM (active); with GB4 it was 6.01 µM (active); in the assay on PC26, 1.2 µM (active).

`Brc1c(NC2=NCCN2)ccc2nccnc12`: the Potency entry in the assay with DFO2036, with DIV30, in the assay with Dd2, in the assay with FAB9, in the assay on JCK and in the assay with P94_40 was “inactive” each time. The Potency entry in the assay on PC49 and with SC27B was “inactive” each time. In addition, the Potency in the assay with GB4 was 12 µM (active); in the assay with ICS, 3.98 µM (active); in the assay on P93_24 it was 11.2 µM (active).

For the molecule `CN(C)CCCN1c2ccccc2Sc2ccc(C(F)(F)F)cc21`, the Potency with DIV14 is 6.75 µM (active); in the assay with DIV17, 5.36 µM (active); in the assay on ECU, 12.6 µM (active); in the assay on ICS it was 10 µM (active); with PC49 it was 8.91 µM (active). Moreover, the Potency entry in the assay on FAB9 and in the assay with HB3 was “inactive” in each case.
